The structures appear in SMILES notation. Active and inactive are the calls of the source. Unless noted, how the calls were made is not given here.

We go through five compounds from PubChem BioAssay.

Assay [1] can be described thus: compounds binding Alexa647 anti-His antibody – biochemical, small-molecule microarray, 635 nm fluorescence, artefact control for SMM control protein annotation, primary screen (AID 1128).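 Further: score merges feature fluorescence with signal-to-noise for each printed compound spot.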 Particulars: higher = more signal.
Assay [2] deals with Human papillomavirus type 1a E7 protein (residues 1-88). Put plainly: HPV1a E7 small-molecule binders, primary screen, biochemical, small-molecule microarray, residues 1-88, 635 nm (AID 1129). Particulars: small-molecule microarray binding, fluorescence 635 nm; higher = more signal.
In assay [3] the target is Focal adhesion kinase 1 (Homo sapiens) (UniProt Q05397). The assay is described as follows: PTK2 protein binding on printed compound slides – biochemical, small-molecule microarray, 635/667 nm fluorescence, BSA, DTT, primary screen (AID 1130).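 Further: composite of spot emission at 667 nm and signal to noise over triplicate slides.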 The note with it: 635 nm fluorescence, higher = more signal.
Chain of Focal adhesion kinase 1 (Homo sapiens) (Q05397 whole entry, looked up): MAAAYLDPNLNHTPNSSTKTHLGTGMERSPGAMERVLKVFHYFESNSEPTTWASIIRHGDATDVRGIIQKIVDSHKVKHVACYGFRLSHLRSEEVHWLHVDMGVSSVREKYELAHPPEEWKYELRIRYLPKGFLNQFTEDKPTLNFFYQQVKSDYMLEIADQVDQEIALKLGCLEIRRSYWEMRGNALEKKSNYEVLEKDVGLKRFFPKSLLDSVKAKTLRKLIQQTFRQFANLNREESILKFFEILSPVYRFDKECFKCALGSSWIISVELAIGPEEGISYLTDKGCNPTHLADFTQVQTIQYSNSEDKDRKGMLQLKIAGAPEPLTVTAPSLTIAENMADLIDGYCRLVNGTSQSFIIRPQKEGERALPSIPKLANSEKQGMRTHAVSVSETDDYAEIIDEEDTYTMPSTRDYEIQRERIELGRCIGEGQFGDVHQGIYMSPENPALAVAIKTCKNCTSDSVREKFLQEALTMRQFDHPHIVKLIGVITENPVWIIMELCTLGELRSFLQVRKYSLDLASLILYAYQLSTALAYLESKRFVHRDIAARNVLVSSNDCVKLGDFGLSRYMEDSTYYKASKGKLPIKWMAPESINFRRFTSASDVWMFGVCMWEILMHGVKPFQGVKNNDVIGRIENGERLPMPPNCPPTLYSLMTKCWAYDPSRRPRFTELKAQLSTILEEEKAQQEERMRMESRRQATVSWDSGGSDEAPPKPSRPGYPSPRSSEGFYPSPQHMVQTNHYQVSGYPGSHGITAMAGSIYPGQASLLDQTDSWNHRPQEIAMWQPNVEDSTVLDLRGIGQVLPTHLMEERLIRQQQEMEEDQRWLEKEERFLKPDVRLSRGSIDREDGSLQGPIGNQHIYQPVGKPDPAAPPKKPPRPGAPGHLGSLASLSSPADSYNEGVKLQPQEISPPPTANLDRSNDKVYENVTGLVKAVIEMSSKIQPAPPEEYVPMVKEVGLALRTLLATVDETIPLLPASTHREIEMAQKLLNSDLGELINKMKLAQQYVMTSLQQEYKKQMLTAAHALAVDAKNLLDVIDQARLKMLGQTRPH
The subject of assay [4] is Fibrinogen (Alexa647-labelled). The assay is described as follows: Alexa647-fibrinogen binding to printed small molecules – biochemical, small-molecule microarray, 635/667 nm fluorescence, artefact control for SMM control-protein annotation, profiling panel (AID 1131).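 Further: z-score merges 667 nm fluorescence with per-spot signal-to-noise over triplicate slides.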 The note with it: fibrinogen-A647 binding fluorescence, higher = more signal.
Assay [5] deals with Follistatin (Homo sapiens) (UniProt P19883). Put plainly: FST protein binding to printed compounds – biochemical, small-molecule microarray, 635/667 nm fluorescence, primary screen (AID 1132). Particulars: 635 nm fluorescence, higher = more signal.
Chain of Follistatin (Homo sapiens) (P19883 whole entry, looked up): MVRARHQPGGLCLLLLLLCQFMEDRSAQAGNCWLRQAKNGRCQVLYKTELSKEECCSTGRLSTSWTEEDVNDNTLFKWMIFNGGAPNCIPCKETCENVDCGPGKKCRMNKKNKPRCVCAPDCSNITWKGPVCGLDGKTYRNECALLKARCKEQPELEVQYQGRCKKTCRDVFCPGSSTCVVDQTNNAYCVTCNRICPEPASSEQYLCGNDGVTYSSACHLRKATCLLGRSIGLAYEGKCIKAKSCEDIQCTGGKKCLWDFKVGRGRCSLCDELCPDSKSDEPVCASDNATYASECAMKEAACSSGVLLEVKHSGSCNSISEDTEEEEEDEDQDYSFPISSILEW
Assay [6] has as its target Fibroblast growth factor 2 (Homo sapiens) (UniProt P09038). Put plainly: basic fibroblast growth factor binding to printed compounds – biochemical, small-molecule microarray, 635/667 nm fluorescence, primary screen (AID 1133). Particulars: FGF2, fluorescence 635/667, higher = more signal.
A short description of assay [7]: JC-1 mitochondrial potential readout, lung cancer cells – cell-based, A549, JC-1 fluorescence, basal, 24 h, 100 nL, profiling panel (AID 1138).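 Further: A549 lung adenocarcinoma cells under basal conditions with no added stimulus; test concentration not given here.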 Particulars: higher = more signal.
The subject of the next assay is Lefty1. The assay is described as follows: Lefty1 protein binding to printed compounds – biochemical, small-molecule microarray, 635/667 nm fluorescence, primary screen (AID 1139). Particulars: fluorescence 635/667, higher = more signal.
Assay [8] has as its system wheat germ agglutinin (Triticum aestivum), Alexa647-labelled. The assay is described as follows: Alexa647-WGA lectin binding to printed small molecules – biochemical, small-molecule microarray, 635/667 nm fluorescence, artefact control for SMM control-protein annotation, profiling panel (AID 1140).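 Further: score merges 667 nm feature emission with signal to noise over triplicate slides.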 The note with it: WGA-A647 binding, 635 nm fluorescence, higher = more signal.

For assay [9], the target named is Luciferin 4-monooxygenase (Photinus pyralis) (UniProt P08659). The assay is described as follows: inhibition of purified Photinus pyralis luciferase – biochemical, luminescence, purified enzyme, 2006 set, primary screen (AID 1141).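 Further: cell-free assay with purified firefly luciferase at 100 ng per well in PBS; test concentration not given here.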 The note with it: purified firefly luciferase, SteadyGlo luminescence, 30 min; higher = more signal, called active from +8 up or from −8 down.
Chain of Luciferin 4-monooxygenase (Photinus pyralis) (P08659 whole entry, looked up): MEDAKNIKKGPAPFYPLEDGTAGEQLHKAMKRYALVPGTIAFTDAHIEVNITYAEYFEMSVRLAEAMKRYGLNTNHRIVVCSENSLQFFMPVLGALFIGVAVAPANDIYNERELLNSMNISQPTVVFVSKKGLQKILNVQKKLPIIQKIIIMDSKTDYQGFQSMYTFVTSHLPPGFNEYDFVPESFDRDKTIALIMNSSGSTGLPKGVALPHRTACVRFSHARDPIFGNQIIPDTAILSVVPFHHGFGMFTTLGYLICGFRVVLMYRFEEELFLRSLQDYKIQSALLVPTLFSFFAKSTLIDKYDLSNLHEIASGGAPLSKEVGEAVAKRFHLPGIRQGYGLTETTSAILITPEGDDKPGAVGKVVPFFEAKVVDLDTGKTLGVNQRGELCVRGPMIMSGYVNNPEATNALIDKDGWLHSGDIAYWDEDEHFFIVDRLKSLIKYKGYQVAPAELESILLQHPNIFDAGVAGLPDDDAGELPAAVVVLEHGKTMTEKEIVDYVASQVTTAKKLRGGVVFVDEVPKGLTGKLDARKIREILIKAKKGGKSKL

The test system of assay [10] is Wnt5a (protein binding on small-molecule microarray). The assay is described as follows: small molecules binding Wnt5a protein – biophysical, small-molecule microarray, 635/667 nm fluorescence, primary screen (AID 1142).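 Further: fluorescence read at 667 nm with signal to noise per printed feature.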 The note with it: 635 nm fluorescence, higher = more signal.
Assay [11] is described as follows: ATP-based viability of Huh7 replicon cells – cell-based, CellTiter-Glo luminescence, basal, 48 h, cytotoxicity control for HCV replication inhibitor project, primary screen (AID 1143).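 Further: Huh7 hepatoma cells carrying a hepatitis C replication reporter with no stimulus; test concentration not given here.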 The note with it: higher = more signal, called active from +8 up or from −8 down. (In antiviral work, replicon cells carry a viral genome segment that copies itself.)
Assay [12] in a line: Pseudomonas biofilm growth suppression – PAO1 strain, BacTiter-Glo luminescence, LB-PBS, primary screen (AID 1144). Particulars: P. aeruginosa PAO1 biofilm, 12 h, higher = more signal.
Assay [13] in a line: basal CRE-LacZ reporter activity in PC12 – cell-based, unstimulated, primary screen (AID 1145). The note with it: no forskolin, luminescence, 4.5 h, higher = more signal, called active from +8 up or from −8 down.
Assay [14] can be described thus: forskolin-driven CRE-LacZ activity in PC12 – cell-based, CRE-LacZ reporter, forskolin-stimulated, primary screen (AID 1146).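 Further: PC12 cells with 6xCRE LacZ reporter stimulated by forskolin 10 µM; beta-galactosidase reporter signal reflecting CREB driven transcription.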 The note with it: luminescence, 4.5 h, higher = more signal, called active from +8 up or from −8 down.
Assay [15] addresses Streptavidin (Streptomyces avidinii) (UniProt P22629). The assay is described as follows: compounds binding control protein streptavidin – biophysical, small-molecule microarray, 635/667 nm fluorescence, artefact control for SMM compound annotation, primary screen (AID 1147).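 Further: signal reflects streptavidin binding to arrayed compounds as a control protein.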 The note with it: higher = more signal.
Assay [16] is described as follows: probe aInhba binding on compound microarray – biochemical, small-molecule microarray, 635/667 nm fluorescence, primary screen (AID 1148).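 Further: score merges 667nm spot fluorescence with signal-to-noise for antibody binding to printed compounds.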 The note with it: higher = more signal.
The target of assay [17] is Torsin-1A (Homo sapiens) (UniProt O14656). Put plainly: TOR1A wild-type binding on microarray – cell lysate, small-molecule microarray, lysate, 635/667 nm, primary screen (AID 1149). Particulars: COS7 hTOR1A-WT lysate, 635 nm fluorescence, higher = more signal.
Chain of Torsin-1A (Homo sapiens) (O14656 whole entry, looked up): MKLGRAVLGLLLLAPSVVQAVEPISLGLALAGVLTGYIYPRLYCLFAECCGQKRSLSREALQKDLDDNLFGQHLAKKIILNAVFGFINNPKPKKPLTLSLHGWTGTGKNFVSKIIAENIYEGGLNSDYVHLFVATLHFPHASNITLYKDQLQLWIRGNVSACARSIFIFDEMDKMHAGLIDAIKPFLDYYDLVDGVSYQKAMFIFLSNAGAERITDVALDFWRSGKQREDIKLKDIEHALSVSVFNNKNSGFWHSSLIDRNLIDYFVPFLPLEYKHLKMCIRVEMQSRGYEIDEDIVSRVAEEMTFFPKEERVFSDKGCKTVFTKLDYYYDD
The target is the same in assay [18]. The assay is described as follows: torsin A mutant lysate binding on microarrays – cell lysate, small-molecule microarray, COS7 lysate, 635/667 nm fluorescence, primary screen (AID 1150).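 Further: score pools 667 nm emission and signal to noise measuring lysate protein binding.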 Particulars: COS7 hTOR1A mutant lysate, 635 nm fluorescence, higher = more signal.
In assay [19] the test system is Sonic hedgehog protein (Shh). Put plainly: Sonic hedgehog microarray binding compounds – biochemical, small-molecule microarray, 635/667 nm fluorescence, primary screen (AID 1151).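 Further: Shh protein binding to compounds spotted on small-molecule microarray slides; score combines spot fluorescence intensity with signal-to-noise across triplicate slides.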 The note with it: 635 nm fluorescence, higher = more signal.

Chain of Streptavidin (Streptomyces avidinii) (P22629 whole entry, looked up): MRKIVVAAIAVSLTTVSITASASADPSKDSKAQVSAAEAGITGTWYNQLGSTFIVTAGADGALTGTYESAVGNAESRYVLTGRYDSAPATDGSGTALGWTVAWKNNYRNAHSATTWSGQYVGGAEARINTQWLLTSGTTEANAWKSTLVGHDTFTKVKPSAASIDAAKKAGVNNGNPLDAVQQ
Chain of Fibroblast growth factor 2 (Homo sapiens) (P09038 whole entry, looked up): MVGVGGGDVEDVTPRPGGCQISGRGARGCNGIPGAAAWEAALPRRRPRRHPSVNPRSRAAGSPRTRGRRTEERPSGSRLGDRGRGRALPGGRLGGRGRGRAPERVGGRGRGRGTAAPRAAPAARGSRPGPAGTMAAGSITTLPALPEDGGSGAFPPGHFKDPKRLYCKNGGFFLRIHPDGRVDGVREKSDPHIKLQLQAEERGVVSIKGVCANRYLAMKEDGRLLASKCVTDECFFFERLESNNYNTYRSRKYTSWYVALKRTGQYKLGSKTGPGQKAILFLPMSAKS

For `CCCNC(=O)[C@@H]1c2ccccc2C(=O)N(c2ccc(C)cn2)[C@H]1c1ccc(CO)cc1`, the composite z-score is 0.63 in assay [1]; -0.38 in assay [2]; 0.14 in assay [3]; -0.367 in assay [4]; 0.316 in assay [5]; 0.398 in assay [6]. Further, the composite z-score in the assay with Lefty1 was -0.981; in assay [8], -0.273; in assay [10], -0.108; in assay [15], -0.372; in assay [16], -0.108; in the assay with Torsin-1A (Homo sapiens) [17], -0.291. The composite z-score was -0.397 with Torsin-1A (Homo sapiens) [18] and -0.013 in assay [19]. In addition, the z-score in assay [7] is -0.307; in assay [9] it was 0.544 (inactive); in [11], 0.62 (inactive); in assay [12], 0.242 (inactive); in assay [13] it was -0.412 (inactive); in assay [14], 0.538 (inactive).
`CCCCCCc1nc(CCCc2cc3c(c(CCCCCC)n2)[Si](C(C)C)(C(C)C)O[C@H]3c2ccccc2)cc2c1[Si](C(C)C)(C(C)C)O[C@H]2c1ccccc1`: the composite z-score is -0.246 in [1]; -0.526 in assay [2]; -0.43 in [3]; -1.19 in [4]; 0.385 in [5]; -0.0811 in assay [6]. Further, the composite z-score in the assay on Lefty1 is 0.778; in [8] it was -0.0778; in [10] it was -0.0661; in assay [15] it was 0.0479; in assay [16], -0.0972; in the assay with Torsin-1A (Homo sapiens) [17] it was -0.285. Further, the composite z-score in the assay with Torsin-1A (Homo sapiens) [18] was -0.0949; in assay [19], 0.406. For the same compound, the z-score in [7] is 0.669; in [9] it was 0.733 (inactive); in [11], -0.636 (inactive); in [12], 0.182 (inactive); in assay [13], -0.0106 (inactive); in [14] it was -0.222 (inactive).
For the compound `[N-]=[N+]=NCc1ccccc1C[C@]1(C(=O)NCc2ccccc2)N=C(c2ccc(OCCCO)cc2)O[C@H]1c1ccccc1N=[N+]=[N-]`, the composite z-score came to 1.99 in assay [1]; 1.17 in assay [2]; 1.54 in assay [3]; 0.967 in [4]; 0.931 in assay [5]; 1.49 in [6]. Also, the composite z-score with Lefty1 was -0.875; in [8] it was 0.285; in [10] it was 0.729; in [15], 0.83; in assay [16] it was -0.287; in the assay with Torsin-1A (Homo sapiens) [17], -0.0818. For the same compound, the results for the composite z-score (with Torsin-1A (Homo sapiens) [18]; in [19]) were 0.334 and -0.46, respectively. In addition, the z-score in assay [7] is -0.711; in assay [9], -4.08 (inactive); in assay [11] it was -4.38 (inactive); in [12], -0.144 (inactive); in [13], 0.493 (inactive); in assay [14] it was -0.951 (inactive).
With `COc1ccc(-c2ccc3c(n2)CCCN3CC(O)CN2CCCc3nc(C)c(C)cc32)cc1` (stereo not given), the composite z-score in assay [1] was determined as 2.62; in assay [2], 0.478; in [3], 0.351; in [4] it was 0.733; in [5], 1; in assay [6] it was 0.62. In addition, the composite z-score with Lefty1 worked out at 1.05; in assay [8], 1.03; in assay [10] it was 0.268; in [15], 1.52; in assay [16] it was 0.276; with Torsin-1A (Homo sapiens) [17], 0.785. Also, the figures for the composite z-score (with Torsin-1A (Homo sapiens) [18]; in assay [19]) were 1.15 and 1.19, respectively. Besides, the z-score is 1.7 in assay [7]; -1.2 (inactive) in assay [9]; -0.154 (inactive) in [11]; -0.0522 (inactive) in assay [12]; -0.0779 (inactive) in assay [13]; 0.536 (inactive) in [14].
For `CC(CCN1CCc2nc(-c3ccccc3)c(-c3ccccc3)cc2C1)=NO[C@H](C)c1cn([C@@H]2COC[C@H]2O)nn1`, the composite z-score in assay [1] worked out at 0.124; in assay [2], 0.915; in [3] it was 0.0127; in assay [4] it was 0.717; in assay [5] it was 0.438; in assay [6], 0.0208. The composite z-score was 0.712 with Lefty1; 0.224 in assay [8]; 0.0025 in assay [10]; -0.384 in [15]; 0.0183 in assay [16]; 1.01 with Torsin-1A (Homo sapiens) [17]. For the same compound, the composite z-score in the assay with Torsin-1A (Homo sapiens) [18] stood at 1.11; in [19], 0.572. In addition, the z-score is 1.17 in assay [7]; -0.475 (inactive) in assay [9]; -0.615 (inactive) in assay [11]; -0.733 (inactive) in assay [12]; 0.983 (inactive) in [13]; -0.258 (inactive) in assay [14].
